Test results published in PubChem BioAssay.
The source made the active and inactive calls. Unless noted, the rule behind the calls is not given here.

Experiments:
[1] = tested on: Wnt5a (protein binding on small-molecule microarray); test: small molecules binding Wnt5a protein – biophysical, small-molecule microarray, 635/667 nm fluorescence, primary screen (AID 1142); details: 635 nm fluorescence, higher = more signal;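 note: fluorescence read at 667 nm with signal to noise per printed feature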
[2] = ATP-based viability of Huh7 replicon cells – cell-based, CellTiter-Glo luminescence, basal, 48 h, cytotoxicity control for HCV replication inhibitor project, primary screen (AID 1143); details: higher = more signal, called active from +8 up or from −8 down;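 note: Huh7 hepatoma cells carrying a hepatitis C replication reporter with no stimulus; test concentration not given here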
[3] = Pseudomonas biofilm growth suppression – PAO1 strain, BacTiter-Glo luminescence, LB-PBS, primary screen (AID 1144); details: P. aeruginosa PAO1 biofilm, 12 h, higher = more signal
[4] = basal CRE-LacZ reporter activity in PC12 – cell-based, unstimulated, primary screen (AID 1145); details: no forskolin, luminescence, 4.5 h, higher = more signal, called active from +8 up or from −8 down
[5] = forskolin-driven CRE-LacZ activity in PC12 – cell-based, CRE-LacZ reporter, forskolin-stimulated, primary screen (AID 1146); details: luminescence, 4.5 h, higher = more signal, called active from +8 up or from −8 down;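 note: PC12 cells with 6xCRE LacZ reporter stimulated by forskolin 10 µM; beta-galactosidase reporter signal reflecting CREB driven transcription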
[6] = target: Streptavidin (Streptomyces avidinii) (UniProt P22629); test: compounds binding control protein streptavidin – biophysical, small-molecule microarray, 635/667 nm fluorescence, artefact control for SMM compound annotation, primary screen (AID 1147); details: higher = more signal;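 note: signal reflects streptavidin binding to arrayed compounds as a control protein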
[7] = probe aInhba binding on compound microarray – biochemical, small-molecule microarray, 635/667 nm fluorescence, primary screen (AID 1148); details: higher = more signal;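 note: score merges 667nm spot fluorescence with signal-to-noise for antibody binding to printed compounds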
Torsin-1A (Homo sapiens) [8] = target: Torsin-1A (Homo sapiens) (UniProt O14656); test: TOR1A wild-type binding on microarray – cell lysate, small-molecule microarray, lysate, 635/667 nm, primary screen (AID 1149); details: COS7 hTOR1A-WT lysate, 635 nm fluorescence, higher = more signal
Torsin-1A (Homo sapiens) [9] = target: Torsin-1A (Homo sapiens) (UniProt O14656); test: torsin A mutant lysate binding on microarrays – cell lysate, small-molecule microarray, COS7 lysate, 635/667 nm fluorescence, primary screen (AID 1150); details: COS7 hTOR1A mutant lysate, 635 nm fluorescence, higher = more signal;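 note: score pools 667 nm emission and signal to noise measuring lysate protein binding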
[10] = tested on: Sonic hedgehog protein (Shh); test: Sonic hedgehog microarray binding compounds – biochemical, small-molecule microarray, 635/667 nm fluorescence, primary screen (AID 1151); details: 635 nm fluorescence, higher = more signal;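 note: Shh protein binding to compounds spotted on small-molecule microarray slides; score combines spot fluorescence intensity with signal-to-noise across triplicate slides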

Sequence of Streptavidin (Streptomyces avidinii) (P22629 whole entry, looked up): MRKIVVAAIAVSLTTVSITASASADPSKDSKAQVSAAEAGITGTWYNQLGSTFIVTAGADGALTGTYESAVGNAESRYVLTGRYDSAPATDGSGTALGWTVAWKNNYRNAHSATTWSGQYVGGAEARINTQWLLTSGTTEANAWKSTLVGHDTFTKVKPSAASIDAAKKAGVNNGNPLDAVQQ
Sequence of Torsin-1A (Homo sapiens) (O14656 whole entry, looked up): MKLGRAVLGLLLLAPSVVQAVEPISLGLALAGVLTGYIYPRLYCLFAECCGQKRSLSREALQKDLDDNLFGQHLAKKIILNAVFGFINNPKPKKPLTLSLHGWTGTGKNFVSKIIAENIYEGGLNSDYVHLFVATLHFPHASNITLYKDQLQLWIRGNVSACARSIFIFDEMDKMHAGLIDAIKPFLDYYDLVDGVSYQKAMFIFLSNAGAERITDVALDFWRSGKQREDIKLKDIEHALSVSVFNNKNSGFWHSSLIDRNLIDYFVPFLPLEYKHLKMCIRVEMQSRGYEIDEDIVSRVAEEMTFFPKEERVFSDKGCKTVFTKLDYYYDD

Row | Structure (SMILES) | composite z-score [1] | z-score [2] | z-score [3] | z-score [4] | z-score [5] | composite z-score [6] | composite z-score [7] | composite z-score (Torsin-1A (Homo sapiens) [8]) | composite z-score (Torsin-1A (Homo sapiens) [9]) | composite z-score [10]
1 | COC(=O)C1=CC(c2ccc(CO)cc2)=CC(c2cccs2)N(Cc2cccc(OC(F)(F)F)c2)C=C1C(=O)OC (stereo not given) | 0.0365 | -3.08 (inactive) | 0.714 (inactive) | 0.0924 (inactive) | -0.287 (inactive) | 2.29 | 0.248 | 0.947 | 0.76 | 0.381
2 | COc1ccc([Si](C)(C)[C@@H]2[C@@H](CC(=O)N(CCO)Cc3ccccc3)O[C@]3(C(=O)N(Cc4cccc(N5CCC5=O)c4)c4ccccc43)[C@H]2C)cc1 | 0.0348 | -5.72 (inactive) | 0.765 (inactive) | 0.236 (inactive) | 0.398 (inactive) | -0.287 | 0.0301 | 0.0525 | -0.009 | 1.81
3 | COCCOC(=O)N1C(=O)[C@@]2(c3cc(C#CC4=CCCCC4)ccc31)[C@H](c1ccc(O)cc1)N1[C@H](c3ccccc3)[C@H](c3ccccc3)OC(=O)[C@H]1[C@@H]2C(=O)N1CCCCCCC1 | 0.288 | -3.42 (inactive) | -0.307 (inactive) | -1.01 (inactive) | -1.09 (inactive) | 1.29 | 0.0818 | 0.588 | 0.594 | 1.76
4 | CCOC(=O)C1=C[C@@H](c2ccccc2)N(S(=O)(=O)c2ccc(C)cc2)[C@H]1c1ccc(F)cc1 | 0.0679 | -3.77 (inactive) | 0.449 (inactive) | -0.826 (inactive) | -0.552 (inactive) | 0.95 | 0.225 | 0.347 | 0.431 | 0.488
5 | Cc1ccccc1C(O)C1C=CC2C(=O)N(c3ccccc3)C(=O)C2N1Nc1ccc(C#N)cc1 (stereo not given) | 0.51 | 0.466 (inactive) | -1.14 (inactive) | -0.133 (inactive) | 1.66 (inactive) | 2.17 | 0.816 | 0.261 | 1.58 | -0.442
6 | O=C1OCCC/C=C\[C@H]2OC34C=CCN(CCN5CCOCC5)C(=O)[C@H]3N(CCCCCO)C(=O)[C@@H]4C12 (stereo not given in full) | -0.498 | 0.305 (inactive) | 1.67 (inactive) | 0.597 (inactive) | 0.515 (inactive) | -0.293 | 0.202 | -1.01 | -0.649 | 0.392
7 | CN(C)c1ccc(C(O)C2C=CC3C(=O)NC(=O)C3N2Nc2ccc(Cl)cc2Cl)cc1 (stereo not given) | -0.0936 | 0.126 (inactive) | -1.03 (inactive) | 0.629 (inactive) | 0.628 (inactive) | 0.437 | 0.13 | -0.0205 | 0.776 | -0.214
8 | O=C1C2C=CC(C(O)c3ccccc3)N(n3cnnc3)C2C(=O)N1Cc1ccccc1 (stereo not given) | 0.068 | 0.455 (inactive) | -1.43 (inactive) | 0.822 (inactive) | -0.5 (inactive) | 0.266 | 0.241 | 0.148 | -0.457 | -0.189
9 | COCCOC(=O)N1C(=O)[C@@]2(c3cc(C#CCCO)ccc31)[C@H](c1ccc(OCCO)cc1)N1[C@H](c3ccccc3)[C@H](c3ccccc3)OC(=O)[C@H]1[C@@H]2C(=O)NC[C@H](O)c1ccccc1 | 0.619 | -2.79 (inactive) | -0.668 (inactive) | -1.42 (inactive) | -0.137 (inactive) | 0.427 | 0.0183 | 0.703 | 1.16 | 1.7
10 | COc1ccc(NN2C(C(O)c3cc(OC)c(OC)c(OC)c3)C=CC3C(=O)N(C4CCCCC4)C(=O)C32)cc1 (stereo not given) | 0.866 | -1.6 (inactive) | -0.272 (inactive) | 0.285 (inactive) | 0.907 (inactive) | 1.14 | 0.294 | -0.125 | 0.236 | 0.377
11 | N#Cc1ccc(NN2C(C(O)c3ccc(I)cc3)C=CC3C(=O)N(c4ccccc4)C(=O)C32)cc1 (stereo not given) | 0.205 | 0.559 (inactive) | -0.363 (inactive) | -1.49 (inactive) | -0.755 (inactive) | 0.941 | -0.0645 | -0.147 | 0.629 | -0.468
12 | COc1ccc(CCN2C(=O)[C@@]3(c4ccc([N+](=O)[O-])cc4)CC(=O)N(CC45CC6CC(CC(C6)C4)C5)[C@@H]3c3ccc(CO)cc32)cc1 | -0.209 | -0.252 (inactive) | 0.655 (inactive) | 0.155 (inactive) | -0.036 (inactive) | -0.168 | 0.333 | 0.16 | 0.335 | 0.483
13 | COCCOC(=O)N1C(=O)[C@@]2(c3cc(C#CCC(C(=O)OC)C(=O)OC)ccc31)[C@H](c1ccccc1OCCO)N1[C@H](c3ccccc3)[C@H](c3ccccc3)OC(=O)[C@H]1[C@@H]2C(=O)N1CCCCCCC1 | 1.16 | -1.66 (inactive) | -0.129 (inactive) | -0.329 (inactive) | 0.0965 (inactive) | 2.45 | 0.628 | 1.29 | 0.96 | 1.66
14 | COc1ccc([Si](C)(C)[C@@H]2[C@@H](CCO)O[C@]3(C(=O)N(Cc4ccccc4)c4ccccc43)[C@H]2C)cc1 | -0.0721 | -1.98 (inactive) | 0.773 (inactive) | 0.0352 (inactive) | -0.46 (inactive) | -0.155 | 1 | -0.239 | -0.283 | 0.0843
15 | C=C(C(=O)CC[C@H](OC(=O)c1ccccc1-c1ccccc1C(=O)O)c1ccc(CO)o1)C(C)C | 0.416 | 0.559 (inactive) | -1.11 (inactive) | 0.406 (inactive) | 2.42 (inactive) | 0.194 | -0.0933 | 0.427 | 0.669 | 1.71
16 | COCCOC(=O)N1C(=O)[C@@]2(c3cc(C#CC4=CCCCC4)ccc31)[C@H](C(=O)NC[C@H](O)c1ccccc1)[C@H]1C(=O)O[C@H](c3ccccc3)[C@H](c3ccccc3)N1[C@@H]2c1ccc(OCCO)cc1 | 0.374 | -2.96 (inactive) | 0.329 (inactive) | 0.0776 (inactive) | 1.2 (inactive) | 0.855 | 0.0446 | 0.481 | 0.0642 | 2.05
17 | [N-]=[N+]=NCc1ccccc1[C@H]1OC(c2ccc(OCCCO)cc2)=N[C@@]1(Cc1ccccc1N=[N+]=[N-])C(=O)NCc1ccccc1 | 0.928 | -3.99 (inactive) | -0.358 (inactive) | 1.74 (inactive) | -0.676 (inactive) | 0.303 | 0.671 | 0.22 | 0.681 | 0.033
18 | COc1cc2c(cc1OC)CN(C(=O)[C@H]1[C@@H]3C(=O)O[C@@H](c4ccccc4)[C@@H](c4ccccc4)N3[C@@H](c3ccccc3OCCO)[C@]13C(=O)Nc1ccc(C#CC4(O)CCCCCC4)cc13)CC2 | 1.01 | -3.68 (inactive) | -1.5 (inactive) | -0.231 (inactive) | 1.57 (inactive) | 0.899 | 0.0119 | 0.808 | 1.12 | 1.33
19 | CC(=O)NCCCC[C@@H]1NC(=O)[C@@H]2C[C@H](C(=O)NCc3ccc(F)cc3)[C@H](c3cccc(OCCO)c3)N2C1=O | 0.0719 | -0.608 (inactive) | -0.225 (inactive) | 0.537 (inactive) | 0.517 (inactive) | -0.454 | -0.0209 | 0.544 | 1.05 | 1.8
20 | O=C/C=C/c1ccccc1Cl | -0.159 | -0.724 (inactive) | -0.904 (inactive) | -0.0243 (inactive) | -0.468 (inactive) | 0.143 | 0.0705 | -0.342 | 0.081 | -0.0129
21 | C=C(CCCC)C(=O)CC[C@@H](OC(C)=O)c1ccccc1OCCO | -0.283 | -3.08 (inactive) | -0.206 (inactive) | 9.35 (active) | -0.841 (inactive) | -0.484 | -0.024 | -0.0615 | 0.915 | 0.276
22 | CCCC=C(CCC)[C@@H](NS(=O)(=O)c1ccc(-c2ccccc2)cc1)c1ccc(C(=O)OC)cc1 | -0.228 | -3.56 (inactive) | -0.308 (inactive) | -0.182 (inactive) | -0.289 (inactive) | 0.111 | -0.0791 | -0.269 | -0.383 | -0.948
23 | COC(=O)[C@@]1(Cc2ccccc2CN=[N+]=[N-])N=C(c2ccc(OCCCO)cc2)O[C@H]1c1ccccc1N=[N+]=[N-] | 0.54 | -3.9 (inactive) | -0.174 (inactive) | 2.28 (inactive) | -0.505 (inactive) | -0.104 | -0.0645 | -1.42 | -0.855 | 1.77
24 | C#CCCCON=C1C[C@@H](O)[C@@H](O)[C@@H]2[C@@H]3C(=O)N(Cc4ccc5c(c4)OCO5)C(=O)[C@@H]3CC[C@@H]12 | -0.323 | -0.209 (inactive) | 1.86 (inactive) | -0.56 (inactive) | -0.157 (inactive) | 0.571 | -0.0245 | -0.345 | -0.151 | 0.9
25 | Cc1ccc([C@@H]2CC=C(C(=O)O)[C@H](c3ccccc3)N2S(=O)(=O)c2ccc(C)cc2)cc1 | 0.382 | -0.385 (inactive) | 0.134 (inactive) | 0.332 (inactive) | -0.311 (inactive) | 1.77 | 0.277 | 0.385 | 0.528 | 0.157
26 | CC(C)=C1C(=O)C(c2ccccc2)=C2CN3C(=O)N(CCc4ccccc4)C(=O)[C@]3(Cc3ccccc3)[C@H]21 | -0.355 | -0.462 (inactive) | 0.105 (inactive) | 0.783 (inactive) | 0.379 (inactive) | 0.0686 | 0.128 | -2.07 | -1.13 | -1.32
27 | COCCOC(=O)N1C(=O)[C@@]2(c3cc(C#CCNC(N)=O)ccc31)[C@H](c1ccccc1OCCO)N1[C@H](c3ccccc3)[C@H](c3ccccc3)OC(=O)[C@H]1[C@@H]2C(=O)NC[C@H](O)c1ccccc1 | 0.439 | -0.429 (inactive) | -0.209 (inactive) | -1 (inactive) | 0.172 (inactive) | 0.903 | -0.0375 | 0.834 | 0.525 | 1.87
28 | Cc1cc(C)c(C(O)C2C=CC3C(=O)N(C)C(=O)C3N2N2CCCCC2)c(C)c1 (stereo not given) | 0.423 | 1.09 (inactive) | -0.276 (inactive) | -0.14 (inactive) | 0.56 (inactive) | 1.4 | 0.233 | 0.0592 | 0.251 | 0.375
